Measured values from PubChem BioAssay (Tox21).
Records with an inconclusive call do not appear. Active and inactive are the calls of the source. Unless noted, calls follow the shape of the dose curve; as a rule, active = well fitted cell-killing curve with a large enough effect in the repeat runs; inconclusive = weak or mixed curves, or effect the other way; inactive = no such curve, though single readings can be large or run the other way.

Target: Peroxisome proliferator-activated receptor gamma (Homo sapiens) (UniProt P37231)
Sequence (P37231 whole entry, looked up): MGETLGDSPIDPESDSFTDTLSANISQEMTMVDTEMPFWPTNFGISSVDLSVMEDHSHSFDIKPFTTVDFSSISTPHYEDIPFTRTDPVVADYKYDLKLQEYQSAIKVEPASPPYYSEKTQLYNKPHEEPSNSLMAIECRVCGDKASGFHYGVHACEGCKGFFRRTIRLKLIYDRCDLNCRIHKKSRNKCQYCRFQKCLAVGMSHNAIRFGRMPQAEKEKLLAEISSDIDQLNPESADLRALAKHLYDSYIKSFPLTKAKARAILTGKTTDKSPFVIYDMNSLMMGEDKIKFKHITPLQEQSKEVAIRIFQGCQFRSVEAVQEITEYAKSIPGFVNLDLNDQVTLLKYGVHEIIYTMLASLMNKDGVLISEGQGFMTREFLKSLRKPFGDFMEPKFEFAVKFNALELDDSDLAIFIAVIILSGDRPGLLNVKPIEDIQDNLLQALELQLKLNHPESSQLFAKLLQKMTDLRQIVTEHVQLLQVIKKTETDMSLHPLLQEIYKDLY
Experiment: qHTS assay to identify small molecule agonists of the peroxisome proliferator-activated receptor gamma (PPARg) signaling pathway (AID 743094; active = well fitted activation curve with a large enough effect in the signal ratio in the repeat runs, not every such curve was filed as active; the % refers to the signal ratio)
Settings: HEK293H PPARg-UAS-bla, beta-lactamase FRET ratio, 17 h; series mostly up to 57 µM; activation: at the top concentration
In short: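 Quantitative HTS agonist mode: stable HEK293H line with UAS-beta-lactamase reporter under PPARg control, 17 h compound exposure at 37C, fluorescence after 1 h FRET substrate loading at room temperature.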
% is scaled to controls: 0 for no effect and ±100 for the full control effect.

SMILES	outcome	activation
O=c1cc(CO)occ1O	inactive	–
CCOC(C)(C)C	–	1.23% [at 78.9 µM] (inactive)
C=CCCCCCCCCC=O	–	0.469% (inactive)
O=C(O)CCCl	–	1.09% [at 78.9 µM] (inactive)
NC(CSCC(=O)O)C(=O)O (configuration not stated)	–	-6.18% (inactive)
CC(=O)c1ccccc1O	–	1.36% (inactive)
CC(=O)N(CC(O)CO)c1c(I)c(C(=O)NCCO)c(I)c(C(=O)NCC(O)CO)c1I (configuration not stated)	–	-4.2% (inactive)
Cc1ccc(=O)n(-c2ccccc2)c1	–	-4.16% (inactive)
CC(C)(O)C#CC(C)(C)O	–	3.97% [at 78.9 µM] (inactive)
OCCCC1CCCCC1	–	-0.423% (inactive)
N[C@H](C(=O)O)c1ccc(O)cc1	–	-2.69% (inactive)
CCCCCCCCS(=O)(=O)Cl	–	1.93% [at 78.9 µM] (inactive)
ClC(Cl)(Br)Br	–	-0.153% (inactive)
COC(=O)C1=C(C)NC(C)=C(C(=O)OC)C1c1ccccc1[N+](=O)[O-]	–	0.374% (inactive)
CCCCNC(=O)NCCCC	–	1.33% (inactive)
CCC(C)S (configuration not stated)	–	4.65% [at 3.17 µM] (inactive)
N#Cc1ccc(C2CCCc3cncn32)cc1 (configuration not stated)	–	0.85% [at 26.2 µM] (inactive)
CC(C)(CC(=O)O)C(=O)O	–	-1.25% (inactive)

Target: Peroxisome proliferator-activated receptor gamma (Homo sapiens) (UniProt P37231)
Experiment: qHTS assay to identify small molecule antagonists of the peroxisome proliferator-activated receptor gamma (PPARg) signaling pathway (AID 743191; calls by dose curve; also: nearly all actives have a fitted effect of over 30% in size)
Settings: HEK293H PPARg-UAS-bla, beta-lactamase ratio, antagonist, 17 h; series mostly up to 62.6 µM; ratio activity, negative = inhibition: at the top concentration
In short: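 Beta-lactamase reporter under UAS control in HEK293H PPARg-bla cells; compound treatment 17 h at 37C. Read-out: fluorescence intensity after 1 h room-temperature incubation with LiveBLAzer B/G FRET substrate.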

SMILES	ratio activity, negative = inhibition
O=c1cc(CO)occ1O	11.4% (inactive)
CCOC(C)(C)C	-6.53% [at 81.1 µM] (inactive)
CC(=O)N(CC(O)CO)c1c(I)c(C(=O)NCCO)c(I)c(C(=O)NCC(O)CO)c1I (configuration not stated)	0.194% (inactive)
Cc1ccc(=O)n(-c2ccccc2)c1	5.76% (inactive)
COC(=O)c1c(Cl)c(Cl)c(C(=O)OC)c(Cl)c1Cl	4.91% (inactive)
COC(=O)NN	-23.5% [at 81.1 µM] (inactive)
CC1=CC(C)C(C=O)CC1 (configuration not stated)	2.66% (inactive)
N[C@H](C(=O)O)c1ccc(O)cc1	-0.0543% [at 29.1 µM] (inactive)
CCCCCCCCS(=O)(=O)Cl	6.18% [at 81.1 µM] (inactive)
COC(=O)C1=C(C)NC(C)=C(C(=O)OC)C1c1ccccc1[N+](=O)[O-]	7.34% (inactive)
CCCCNC(=O)NCCCC	-12.8% (inactive)
CCC(C)S (configuration not stated)	25.6% [at 2.7 µM] (inactive)
CC(C)(CC(=O)O)C(=O)O	5.22% (inactive)
CN1CCC(=C2c3ccccc3CC(=O)c3sccc32)CC1	1.36% (inactive)

Test system: not listed separately
Experiment: qHTS assay to identify small molecule antagonists of the peroxisome proliferator-activated receptor gamma (PPARg) signaling pathway - cell viability counter screen (AID 743194); also: nearly all actives have a fitted effect of over 55% in size
Settings: PPARg-bla HEK293H viability, CellTiter-Glo luminescence, 17 h, co-treated with 50 nM rosiglitazone; series mostly up to 62.6 µM; activity change, negative = cytotoxicity: at the top concentration
In short: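 Viability was measured as CellTiter-Glo luminescence in GeneBLAzer PPARg UAS-bla HEK293H cells. These cells had been exposed 17 h at 37 C to compounds together with rosiglitazone at 50 nM final, with the beta-lactamase readout taken in the same wells.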

SMILES	activity change, negative = cytotoxicity	outcome
COc1ccc(CCN(C)CCCC(C#N)(c2cc(OC)c(OC)c(OC)c2)C(C)C)cc1OC (configuration not stated)	-1.84% (inactive)	–
O=c1cc(CO)occ1O	-1.96% (inactive)	–
NS(=O)(=O)c1cc(C(=O)O)cc(N2CCCC2)c1Oc1ccccc1	-0.412% (inactive)	–
CCOC(C)(C)C	4.23% [at 81.1 µM] (inactive)	–
C=CCCCCCCCCC=O	2.33% (inactive)	–
NC(=O)c1cn(Cc2c(F)cccc2F)nn1	-1.06% (inactive)	–
O=C(O)CCCl	-3.72% [at 81.1 µM] (inactive)	–
NC(CSCC(=O)O)C(=O)O (configuration not stated)	-1.76% (inactive)	–
CC(=O)c1ccccc1O	7.82% (inactive)	–
COC(=O)CCSCCC(=O)OC	2.68% (inactive)	–
CC(=O)N(CC(O)CO)c1c(I)c(C(=O)NCCO)c(I)c(C(=O)NCC(O)CO)c1I (configuration not stated)	4.02% (inactive)	–
Cc1[nH]c(=O)c(C#N)cc1-c1ccc2nccn2c1	-6.98% (inactive)	–
C=CCOCC(CC)(CO)COCC=C	14.6% (inactive)	–
Cc1ccc(=O)n(-c2ccccc2)c1	-11.1% (inactive)	–
COC(=O)c1c(Cl)c(Cl)c(C(=O)OC)c(Cl)c1Cl	0.0276% (inactive)	–
COC(=O)NN	-9.94% [at 81.1 µM] (inactive)	–
CC(C)(O)C#CC(C)(C)O	17.2% [at 81.1 µM] (inactive)	–
OCCCC1CCCCC1	3.43% (inactive)	–

SMILES	activity change, negative = cytotoxicity	outcome
CC1=CC(C)C(C=O)CC1 (configuration not stated)	7.43% (inactive)	–
N[C@H](C(=O)O)c1ccc(O)cc1	-13.2% [at 29.1 µM] (inactive)	–
CO/N=C(/C(=O)N[C@@H]1C(=O)N2C(C(=O)OCOC(=O)C(C)(C)C)=C(C)CS[C@H]12)c1csc(N)n1	0.636% (inactive)	–
COc1ccc2c(c1)c(CC(=O)OCC(=O)O)c(C)n2C(=O)c1ccc(Cl)cc1	-21.6% (inactive)	–
CCO/C([O-])=N/c1c[n+](N2CCOCC2)no1	0.957% (inactive)	–
CCCCCCCCS(=O)(=O)Cl	0.396% [at 81.1 µM] (inactive)	–
COC(=O)[C@@H](N)Cc1ccc(O)c(O)c1	-17.4% (inactive)	–
O=S(O)CO	9.62% (inactive)	–
ClC(Cl)(Br)Br	-0.832% (inactive)	–
CC(C)NCC(O)c1ccc(NS(C)(=O)=O)cc1 (configuration not stated)	11.5% [at 81.1 µM] (inactive)	–
COC(=O)C1=C(C)NC(C)=C(C(=O)OC)C1c1ccccc1[N+](=O)[O-]	–	inactive
CCCCNC(=O)NCCCC	-14.4% (inactive)	–
CCC(C)S (configuration not stated)	-9.73% [at 2.7 µM] (inactive)	–
N#Cc1ccc(C2CCCc3cncn32)cc1 (configuration not stated)	3.28% [at 29.1 µM] (inactive)	–
CCCCOCCOCCOCc1cc2c(cc1CCC)OCO2	-1.02% (inactive)	–
CC(C)(CC(=O)O)C(=O)O	-8.18% (inactive)	–
CN1CCC(=C2c3ccccc3CC(=O)c3sccc32)CC1	6.36% (inactive)	–
